# Screening results deposited in PubChem BioAssay by National Center for Advancing Translational Sciences (NCATS).
# HCMV inh = qHTS Assay for inhibitors of the human cytomegalovirus (HCMV). HFF cells, HCMV-luciferase reporter, 72 h; stronger effect = lower value. activity change, negative = inhibition, % at 57.5 µM. 410,000 tested, 4.5% active; in the data active means activity change below about -60%; inconclusive means no clear call, values can overlap the other calls; inactive means above about -39%
#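 Inhibition of viral replication was scored as loss of reporter luminescence in HFFs infected with HCMV-luciferase (MOI 1 PFU/cell) for 72 h; compounds tested at 2 doses, normalized to buffer and Salinomycin controls.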
# HCV inhibitor = qHTS Assay for Inhibitors of Hepatitis C Virus (HCV); Huh7.5.1 HCVcc-Cre infection, luciferase reporter, 44 h; Potency, µM (top dose mostly 41.8 µM), most hits filed as inhibitors; 340,000 tested, 3.4% active
#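 Infectious HCV cell culture screen: compound-treated cells (1,000/well, pre-plated 4 h) are infected with HCVcc-Cre at roughly 0.5 moi and grown 44 h. Infection is quantified by luciferase signal after 15 min substrate incubation at room temperature.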
# Pf growth 48h = Primary qHTS for delayed death inhibitors of the malarial parasite plastid, 48 hour incubation. Potency, µM (titrated, usually from 28.7 µM), hits mostly inhibitors. P. falciparum luciferase growth in erythrocytes, 48 h. 310,000 tested, 5.9% active
#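 Parasite viability was followed by luminescence of a genomically integrated firefly luciferase. Cultures held 0.1% parasitemia at 2% hematocrit (final), incubated under 5% CO2 at 37 C.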
# Pf growth 96h = Primary qHTS for delayed death inhibitors of the malarial parasite plastid, 96 hour incubation; 320,000 tested, 6.9% active; P. falciparum luciferase reporter growth, 96 h; Potency, µM (series often up to 28.7 µM), actives largely listed as inhibitors; AID 504834, 2011
#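 P. falciparum expressing integrated firefly luciferase grown in erythrocytes (2% hematocrit, 0.05% parasitemia final) with compounds for 96 hours at 37 C, 5% CO2. Growth inhibition read as loss of luminescence after adding luciferase detection reagent.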
# Numbers stand for hits; 0 = inactive; ? = inconclusive; - = not tested or not shown; [ ] = remark or other dose. A selection: hits, their analogues and other compounds. The true share with any hit is near 13%. Unless noted, the call rests on the fitted dose curve; in most records, active means well fitted inhibition curve with a large enough effect; inconclusive means small, poorly fitted or top-dose-only effect, or another doubt; inactive means no such curve, though single readings can be large or run the other way.
SMILES,HCMV inh,HCV inhibitor,Pf growth 48h,Pf growth 96h
O=c1c2ccccc2nc(COc2ccccc2)n1/N=C/c1c[nH]c2ccccc12,0,0,0,0
CC(=O)Nc1cccc(C(=O)N/N=C/c2ccccc2F)c1,0,0,0,6.6µM
COC(=O)[C@]12C[C@H](CC(=O)N3CCOCC3)C(=O)N(Cc3ccc4c(c3)OCO4)C1=C[C@H](C(C)(C)C)O[C@@H]2C,0,-,-,-
CC(=O)c1ccc(NC(=O)C2CCCN(S(=O)(=O)c3cccc4nonc34)C2)cc1 (centres undefined),-,0,0,0
COc1ccc(-c2c(C#N)c(SCC(=O)Nc3ccc(C)c(C)c3)nc(C)c2C(=O)Nc2ccccc2)cc1OC,0,-,-,-
Cc1ccc(C)c(NC(=O)CN2C(=O)CCc3cc(S(=O)(=O)N4CCCCC4)ccc32)c1,0,-,-,-
C=CCSc1nnc(-c2nnc(SCC=C)n2-c2ccccc2)n1-c1ccccc1,?,0,?,6.6µM
Cc1cccc(C(=O)NCC(=O)N2CC=C(c3ccccc3)CC2)c1,0,5.62µM,0,0
Oc1cccc(/C=C/c2ccc3cccc(O)c3n2)c1,0,?,0[0.00184 µM],0
O=C(Nc1ccc2ccccc2c1)c1cn(-c2ccccc2)nc1-c1cccs1,-60,?,?,13µM
CCOc1ccc(C2N3CC4(C(C)C)CN2CC(C(C)C)(C3)C4=O)cc1OC (centres undefined),0,-,-,-
O=[N+]([O-])c1cc(S(=O)(=O)N2CCCC2)ccc1NCCc1ccccc1,0,0,0,?
CCc1nc2ccc(C(=O)NCCc3ccc(SC)cc3)cc2nc1CC,0,-,-,-
CCOc1ccc2c(c1)c(C(C)=O)c(C)n2-c1ccccc1,?,11µM,0,-
CCC(C)c1ccc(C2C3=C(Nc4nc(N)[nH]c(=O)c42)c2ccccc2C3=O)cc1 (centres undefined),-65,7.9µM,0,?
CCOc1cc(/C=C2/C(=N)N3C(=NC2=O)SN=C3S(=O)(=O)CC)ccc1OC(=O)c1ccco1,0,0,0,10.4µM
O=C(CN1C(=O)c2ccccc2S1(=O)=O)c1ccc(Cl)cc1Cl,-91,0,-,-
CN(CC(=O)Nc1cc(S(=O)(=O)N2CCCC2)ccc1Cl)Cc1nc2ccccc2c(=O)[nH]1,0,?,-,-
Cc1ccsc1C(=O)N1CCCC(N2CCN(c3cccc(Cl)c3)CC2)C1 (centres undefined),-64,?,0,0
Cc1cc(OCCn2c(CCNC(=O)C3CCCCC3)nc3ccccc32)ccc1Cl,0,-,-,-
COc1ccc(N2CC(NC(=O)c3c(F)cccc3Cl)CC2=O)cc1OC (centres undefined),0,-,-,-
COCCOC(=O)C1=C(C)OC(N)=C(C#N)C1c1ccc2c(c1)OCO2 (centres undefined),0,0,0,-
CCn1cc(/C=N\NC(=O)c2cc(-c3ccccc3OC)nc3ccccc23)c(C)n1,0,0,1.7µM,1.9µM
O=C(NC1=NCCS1)c1csc2ccccc12,0,7.1µM,0,0
CCOC(=O)C(=CN=C(N)Nc1nc2ccccc2o1)C(=O)OCC,0,0,0,10µM
SMILES,HCMV inh,HCV inhibitor,Pf growth 48h,Pf growth 96h
Cc1cccn2c(=O)c(C(=O)NC3CCCCC3C)c(O)nc12 (centres undefined),?,?,13µM,?
Cc1cc(C)cc(NC(=O)N2CCCN(c3c(Cl)cncc3Cl)CC2)c1,0,0,?,?
Cc1cc(C)c(-c2csc(Cc3nc(-c4cc5ccccc5oc4=O)cs3)n2)cc1C,-65,?,?,?
COc1cccc(C(C(=O)NC2CCCC2)N(CCC(C)C)C(=O)CCC(=O)Nc2cc(C)on2)c1 (centres undefined),-66,0,?,0
CCCCN(C)S(=O)(=O)c1ccc(C(=O)N=c2sc3cc(NC(C)=O)ccc3n2C)cc1,0,0,0,0
CCC(=O)N1CCc2cc(Br)cc(S(=O)(=O)CCC(=O)NCc3cccc(OC)c3)c21,0,-,-,-
CN(CCNC(=O)Cn1c(=O)sc2ccccc21)Cc1ccccc1,0,0,-,4.65µM
Cc1ccccc1N1CC(=O)N(c2ccccc2C)CC1=O,0,0,-,0
CCCCC(=O)NC(NC(=O)CCCC)c1ccc(OCC(C)C)c(OC)c1,0,0,0,0
CN1CCN(CC(O)COC(c2ccccc2)c2ccccc2)CC1 (centres undefined),?,16µM,0,0
O=C(COc1ccc(Cl)cc1)Nc1ccccc1C(=O)OCc1cc(=O)n2ccsc2n1,0,-,-,-
CC/C(=N\NC(=S)Nc1ccc(OC)cc1)c1ccc(OC(F)F)cc1,0,0,?,?
Cc1ccccc1C1=N/C(=C/c2cccs2)C(=O)O1,0,0,0,?
Cc1ccccc1CNC(=O)c1ccc(Cn2c(SCc3ccccc3)nc3cccnc32)cc1,0,-,-,-
Cc1cc(NC(=O)CCC(=O)N(c2ccccc2)C(C(=O)NC2CCCC2)c2ccccc2)no1 (centres undefined),0,0,15µM,8.3µM
Cc1ccc(S(=O)(=O)c2cc3c(=O)n4ccccc4nc3n(C3CCCCC3)c2=N)cc1,0,13µM,0,?
COc1ccc(C(=O)CSc2nc3cc(C(=O)NC4CCCC4)ccc3c(=O)n2CC2CCCO2)cc1 (centres undefined),0,-,-,-
Cc1cc(CC(C)CC(C)(C)C)n(O)c(=O)c1 (centres undefined),-,-,4.78µM,3.01µM
COc1ccc(C2c3[nH]c4ccccc4c3C[C@H]3C(=O)N(CCCO)CC(=O)N23)c(OC)c1 (some centres undefined),0,0,0,0
CC1=C(C(=O)OCC2CCCO2)C(c2coc3ccc(C)cc3c2=O)C2=C(CCCC2=O)N1 (centres undefined),0,0,?,?
Cc1sc2ncnc(NCCN3CCOCC3)c2c1C,-76,11µM,0,-
O=C(Cc1ccc(Cl)cc1)N/N=C/c1ccc(O)c(O)c1,0,-,-,-
COc1ccc(C)cc1Nc1nc2c(S(=O)(=O)c3cc(C)ccc3C)nnn2c2ccsc12,0,-,-,-
Cc1cc(-c2ccccc2)nc(SCC(=O)c2cccc([N+](=O)[O-])c2)n1,0,12.6µM,?,?
OCCN1CCN(c2cc(C(F)(F)F)nc3ccccc23)CC1,0,0,11.7µM,0
SMILES,HCMV inh,HCV inhibitor,Pf growth 48h,Pf growth 96h
O=C1NCN(c2ccccc2)C12CCN(CCCOc1ccc(F)cc1)CC2,-,-,16.9µM,0
CCCCn1cc(S(=O)(=O)c2cc(C)ccc2C)c(=O)c2cc(F)c(F)cc21,0,-,-,-
Cc1ccc(NC(=O)CCSc2nc(-c3ccco3)cc(C(F)(F)F)n2)cc1F,0,-,-,-
O=C(c1cccs1)c1coc2ccc(O)c(CN(CCO)CCO)c12,0,0,-,2.1µM
CN(C)C(=O)c1ccc(Nc2nc(-c3cccs3)nc3ccccc23)cc1,?,2.8µM,10µM,10µM
CCOC(=O)c1noc2ncn(CC(=O)Nc3ccc(OC)c(Cl)c3)c(=O)c12,0,-,-,-
CCN(CC)Cc1c(O)ccc2occ(C(=O)c3ccccc3)c12,0,0,0,?
CCn1c(=O)c2cc(C(=O)N(C)c3cc(C)ccc3OC)sc2c2ccccc21,0,13µM,13µM,?
COc1ccc(N(CC(=O)N/N=C/c2ccccc2F)S(=O)(=O)c2ccccc2)cc1,-77,?,0[0.00184 µM],?
COc1cc(C(=O)NCC(=O)N/N=C/c2ccco2)cc(OC)c1OC,0,0,0,0
Cn1c(-c2ccc3ccccc3n2)[n+](C)c2ccccc21,-72,?,?,0.93µM
